Screens deposited in PubChem BioAssay by several laboratories.
AI-2 QS mod – modulators of Vibrio harveyi AI-2 quorum sensing system | activity change, % at 7.5 µM | AID 2094 | 0.4% of 300,000 active | Vibrio harveyi JMH597 AI-2 luminescence/OD600 ratio, 9 h; hits give low values; strain lacks LuxN and CqsS sensors; 0 = neutral-control median; in the data active means activity change below about -75%, passing the limit was not always enough;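 further: luminescence divided by OD600 gain over 9 h not by final OD600 alone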
Rin1 Abl inh – blocks binding of human Rin1 to Abl; TR-FRET Rin1/Abl binding, biochemical; inhibition, % at 7.35 µM; 0.4% of 360,000 active; in the data active means inhibition above about 5%, passing the limit was not always enough
ARNT TACC3 PPI – disruptors of human ARNT/TACC3 interaction. Q9Y6A5. AlphaScreen His-ARNT PAS-B/GST-TACC3 binding, luminescence; TACC3 fragment carries E629A point mutation. 0.66% of 390,000 active. inhibition, % at 9.99 µM;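 active means mean inhibition of replicates at least 50% and at least half of replicates each reaching 50%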
HGIII-sPLA2 inh – Inhibits HGIII-sPLA2 liposome hydrolysis, primary screen; 0.56% of 370,000 active; inhibition, % at 12.2 µM; Q9NZ20; QFRET BODIPY PC-A2 liposome hydrolysis, fluorescence; AID 743126;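 active means inhibition above mean plus 3 SD of compounds lying within the high and low control bounds, cut at about 19% in these data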
Target sequence (Q9NZ20 whole entry, looked up): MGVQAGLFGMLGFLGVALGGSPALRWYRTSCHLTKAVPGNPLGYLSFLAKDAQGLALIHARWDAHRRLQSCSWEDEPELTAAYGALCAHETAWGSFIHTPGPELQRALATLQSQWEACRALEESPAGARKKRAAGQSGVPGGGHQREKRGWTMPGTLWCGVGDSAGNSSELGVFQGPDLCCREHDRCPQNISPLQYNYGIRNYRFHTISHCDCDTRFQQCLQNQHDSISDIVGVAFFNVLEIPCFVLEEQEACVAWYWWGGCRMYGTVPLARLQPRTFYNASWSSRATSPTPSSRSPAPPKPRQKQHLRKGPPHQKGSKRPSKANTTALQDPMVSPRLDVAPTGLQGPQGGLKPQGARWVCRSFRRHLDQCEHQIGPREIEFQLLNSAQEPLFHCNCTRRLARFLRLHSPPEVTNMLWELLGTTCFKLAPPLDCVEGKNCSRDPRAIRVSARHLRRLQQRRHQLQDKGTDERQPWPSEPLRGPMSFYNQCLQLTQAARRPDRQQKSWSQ
Rin1 Abl conf – Rin1-Abl interaction inhibition confirmation. shares compounds with Rin1 Abl inh. TR-FRET Rin1-Abl binding, purified proteins. inhibition, % at 7.35 µM. 49% of 1,300 active. AID 602124
GFP quencher – GFP fluorescence interference artifact. inhibition, % at 6.75 µM. AID 602125. inhibitors/quenchers counterscreen. shares compounds with Rin1 Abl inh. 8.5% of 1,300 active;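 further: ABL1-eGFP fusion protein alone without its partner RIN1-SBP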
GFP quench DR – counter-screen for Rin1-Abl inhibitors: GFP quenchers, dose response. shares compounds with Rin1 Abl inh. GFP fluorescence interference/quenching counterscreen. IC50, µM. 230 tested, under 10 active; call rule not given here;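 further: ABL1-eGFP fusion protein alone without its RIN1 binding partner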
Of the large screens only hits and unclear results are named; the others gave an inactive call (follow-up assays come after a bar, where shown). Sampled rows, rich in hits. Any-hit rate of the full collection: about 1.5%. Unless noted, no stated cut-off is given here; in the data, active means inhibition above about 6.5%; inactive means the rest.

CCOC(=O)CCCCC(=O)c1[nH]c(=O)[nH]c1CSc1nnc2c3ccccc3n(C(C)C)c2n1	Rin1 Abl inh 53 | Rin1 Abl conf 68 | GFP quencher inactive | GFP quench DR inactive
COc1ccc(CC(=O)OCC(=O)NC(=O)Nc2ccccc2F)cc1	Rin1 Abl inh 8.9 (no result: AI-2 QS mod, ARNT TACC3 PPI) | Rin1 Abl conf inactive | GFP quencher inactive
CNC[C@H]1Oc2c(NC(=O)C3CCCCC3)cccc2C(=O)N([C@@H](C)CO)C[C@H]1C	none (no result: AI-2 QS mod, Rin1 Abl inh, HGIII-sPLA2 inh)
O=[N+]([O-])c1cccc(S(=O)(=O)NCCOc2cccc3cccnc23)c1	Rin1 Abl inh 10.3 | Rin1 Abl conf inactive | GFP quencher inactive
Cc1cc2cc(CNC(=O)Nc3cccc(Cl)c3)ccc2n1C	none
COC1=CC(=O)c2nc(Cl)ccc2C1=O	none (no result: AI-2 QS mod, ARNT TACC3 PPI)
C[C@H]1CN([C@@H](C)CO)C(=O)c2cccc(NC(=O)Nc3ccc(F)cc3)c2O[C@@H]1CN(C)C(=O)NC1CCCCC1	none (no result: AI-2 QS mod, Rin1 Abl inh, HGIII-sPLA2 inh)
COc1ccc(CCC(=O)NCCc2nc3ccccc3[nH]2)cc1	Rin1 Abl inh 6.0 | Rin1 Abl conf inactive | GFP quencher inactive
COC(=O)C[C@H]1CC[C@H]2[C@H](COc3ccc(NC(=O)c4ccccc4OC)cc3C(=O)N2C)O1	none (no result: AI-2 QS mod, Rin1 Abl inh, HGIII-sPLA2 inh)
O=C(CCN1C(=O)/C(=C\c2ccco2)SC1=S)Nc1ccc(C(=O)O)c(O)c1	Rin1 Abl inh 10.5 | Rin1 Abl conf inactive | GFP quencher 7.3
Cc1[nH][nH]c(=O)c1C(c1ccc(-c2ccc(Cl)c(Cl)c2)o1)c1c(C)[nH][nH]c1=O	Rin1 Abl inh 13, ARNT TACC3 PPI 61 | Rin1 Abl conf inactive | GFP quencher inactive
COc1ccccc1CNc1nc(NCCN2CCNC2=O)c2sccc2n1	Rin1 Abl inh 12 (no result: AI-2 QS mod, ARNT TACC3 PPI) | Rin1 Abl conf 6.9 | GFP quencher inactive
CCOC(=O)N1CCC(Nc2ncnc3c2cnn3-c2ccccc2)CC1	Rin1 Abl inh 9.9 | Rin1 Abl conf inactive | GFP quencher inactive
CC1CCCN(C(=O)COC(=O)Cc2c[nH]c3ccccc23)C1 (stereo not drawn)	none (no result: AI-2 QS mod, ARNT TACC3 PPI)
CC1(Cc2ccc3c(c2)OCO3)C(=O)Nc2ccc(-c3cccc(C(F)(F)F)c3)cc21 (stereo not drawn)	Rin1 Abl inh 7.7 (no result: AI-2 QS mod, ARNT TACC3 PPI) | Rin1 Abl conf inactive | GFP quencher inactive
O=C(C[C@H]1CC[C@@H]2[C@H](COC[C@H](O)CN2Cc2ccncc2)O1)NCc1ccccc1Cl	none (no result: AI-2 QS mod, Rin1 Abl inh, HGIII-sPLA2 inh)
COc1ccc(OCC(O)CN2CCc3ccccc3C2)cc1 (stereo not drawn)	none
Cc1ccc(Nc2nc(N)nc(CSc3ncccn3)n2)cc1	none
CC1(C)Cc2nc3nc(SCC(=O)NCCc4ccccc4)n(-c4ccccc4)c(=O)c3cc2CO1	Rin1 Abl inh 8.2 | Rin1 Abl conf inactive | GFP quencher inactive
CC(C)NC(=O)NCC[C@H]1CC[C@@H](NC(=O)CCN2CCCCC2)[C@@H](CO)O1	none (no result: AI-2 QS mod, Rin1 Abl inh, HGIII-sPLA2 inh)
COc1ccc(-c2ccnc3c(C(=O)O)cnn23)cc1	Rin1 Abl inh 9.6 | Rin1 Abl conf inactive | GFP quencher inactive
Cc1c(Cl)cccc1NC(=O)c1cc(S(=O)(=O)N2CCOCC2)cn1C	Rin1 Abl inh 8.4 | Rin1 Abl conf inactive | GFP quencher inactive
N#CCCN(C(=O)CSc1ncccn1)c1ccc2c(c1)OCCO2	Rin1 Abl inh 8.2 (no result: AI-2 QS mod) | Rin1 Abl conf 8.8 | GFP quencher inactive
COC(=O)c1sc(NC(=O)c2ccco2)nc1C	none
COc1ccc(NS(=O)(=O)c2ccc(N3CCCC3)c(N)c2)cc1	none
Oc1cc2c(cc1O)C1c3ccc(O)c(O)c3OCC1(O)C2 (stereo not drawn)	Rin1 Abl inh 31 (no result: AI-2 QS mod) | Rin1 Abl conf 31 | GFP quencher 20
C[C@@H]1CN([C@H](C)CO)C(=O)Cc2cc(NC(=O)Nc3ccc(F)cc3)ccc2O[C@@H]1CN(C)S(=O)(=O)c1cccs1	none (no result: AI-2 QS mod, Rin1 Abl inh, HGIII-sPLA2 inh)
CCNC(=O)[C@@H]1[C@@H](CO)[C@@H]2Cn3c(cccc3=O)[C@@H]2N1C(=O)CC1CC1	none (no result: AI-2 QS mod, Rin1 Abl inh, HGIII-sPLA2 inh)
CC(Sc1nc2ccccc2s1)C(=O)Nc1nnc(C(C)C)s1 (stereo not drawn)	none (no result: HGIII-sPLA2 inh)
Cn1ccc(C(=O)N/N=C/c2cccnc2)n1	none (no result: AI-2 QS mod)
CC1=NN(c2ccc(C(=O)O)c(N)c2)C(=O)C1	Rin1 Abl inh 12, ARNT TACC3 PPI 47 | Rin1 Abl conf 7.1 | GFP quencher inactive
CCC(CC)CN1CCC(CN2C(=O)C(=O)NC[C@@H]2CC(C)C)CC1	Rin1 Abl inh 19.2 (no result: AI-2 QS mod, ARNT TACC3 PPI) | Rin1 Abl conf 14.4 | GFP quencher inactive
OCCN=Cc1c(O)[nH]c2ccccc12	none
CCCn1c2ccccc2c2nnc(SCc3[nH]c(=O)[nH]c3C(=O)CCCCC(=O)OCC)nc21	Rin1 Abl inh 52 | Rin1 Abl conf 56 | GFP quencher inactive | GFP quench DR inactive
COC(=O)C1CC(c2c(OC)cc(OC)cc2OC)=NO1 (stereo not drawn)	none
O=C(C[C@H]1C=C[C@H](NC(=O)Nc2ccc3c(c2)OCO3)[C@@H](CO)O1)NCCCN1CCOCC1	none (no result: AI-2 QS mod, Rin1 Abl inh, HGIII-sPLA2 inh)
CCOc1ccc2nc(NC(=O)C3CCN(C(=O)c4ccco4)CC3)sc2c1	Rin1 Abl inh 8.0 | Rin1 Abl conf inactive | GFP quencher inactive
CC(C)CN1C(=O)NC(NS(=O)(=O)c2ccc(N)cc2)(C(F)(F)F)C1=O (stereo not drawn)	Rin1 Abl inh 6.7 | Rin1 Abl conf inactive | GFP quencher inactive
C[C@@H]1CN([C@@H](C)CO)C(=O)Cc2cc(NC(=O)Nc3ccccc3)ccc2O[C@@H]1CN(C)C(=O)Nc1ccc(C(F)(F)F)cc1	none (no result: AI-2 QS mod, Rin1 Abl inh, HGIII-sPLA2 inh)
O=c1oc(-c2ccc([N+](=O)[O-])cc2)nc2ccccc12	none
NC(=O)c1cc(-c2ccccc2)nc(Oc2ccccc2)n1	Rin1 Abl inh 10.5 | Rin1 Abl conf inactive | GFP quencher inactive
Cc1ccc(NC(=O)CN2CCCCCC2)c(Br)c1	Rin1 Abl inh 10.5 | Rin1 Abl conf inactive | GFP quencher inactive
COc1ccc2c(c1O)-c1ccccc1CCN(C)C2	none
CC[C@]12c3[nH]c4ccc(OC)cc4c3CCN1C(=O)C(CC(=O)NCC13CC4CC(CC(C4)C1)C3)C[C@@H]2C(=O)N1CCN(C(=O)c2ccco2)CC1 (stereo partly drawn)	Rin1 Abl inh 54.0 (no result: AI-2 QS mod, HGIII-sPLA2 inh) | Rin1 Abl conf 59.2 | GFP quencher inactive | GFP quench DR inactive
O=C(Nc1cccc(Cl)c1)N[C@H]1CC[C@@H](CCNC(=O)C2CCCCC2)O[C@H]1CO	none (no result: AI-2 QS mod, Rin1 Abl inh, HGIII-sPLA2 inh)
CCOC(=O)C1CCN(C(=O)c2cccc(NC3=NC4CS(=O)(=O)CC4S3)c2)CC1 (stereo not drawn)	Rin1 Abl inh 18.4 | Rin1 Abl conf 15.1 | GFP quencher inactive
COc1ccccc1-c1ccc2n(c1=O)C[C@@H]1[C@@H](CO)[C@H](C(=O)N3CCCCC3)[C@H]2N1CC1CC1	none (no result: AI-2 QS mod, Rin1 Abl inh, HGIII-sPLA2 inh)
O=c1oc(-c2ccc([N+](=O)[O-])cc2)nc2ccc(O)cc12	Rin1 Abl inh 17 | Rin1 Abl conf inactive | GFP quencher inactive
